# Compound activity (PubChem BioAssay)
# A selection: hits, their analogues and other compounds. The true share with any hit is near 5.1%.
# TSHR agonist – TSH receptor (human) agonism; actives 0.48% (n = 73,000); P16473; AID 926; HEK293-CNG-TSHR cells (CNG channel as cAMP sensor), membrane potential dye, cAMP; Potency, µM (doses to about 57.1 µM), without a hit: at the top dose activation, usual class: activators; active means well fitted activation curve with a large enough effect in the main read-out, with a control signal flat, not every such curve was filed as active; inconclusive means small, poorly fitted or top-dose-only effect, or a change in a side signal; inactive means no such curve, though single readings can be large or run the other way; % of control where 0% means no effect;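 further: the control signal comes from parental cells without the receptor; potency means the concentration at half of the fitted maximal effect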
#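 HEK 293 cells stably expressing TSHR and a modified CNG channel, with CNG-only parental cells as counterscreen, were preloaded 60 min at room temperature with membrane potential dye containing 100 uM RO 20-1724. Compound exposure was 30 min, and depolarization was read as fluorescence at 590 nm.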
# Pol III holo inh – DNA polymerase III holoenzyme inhibition | reconstituted DNA polymerase III holoenzyme replication, biochemical | Potency, µM (titrated, usually from 57.1 µM), for inactives: at the top dose activity change, negative = inhibition | actives 0.25% (n = 71,000) | AID 603; further: potency means the concentration at half of the fitted maximal effect; on the % scale 0 is the no-effect control and ±100 the full control effect
#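 Reconstituted *E. coli* holoenzyme (0.35 nM Pol III, 1 nM beta, 154 nM SSB, 2 nM primase) was preincubated with compound for 15 min at RT. Synthesis on 1.4 nM ssM13Gori ran 35 min, then was stopped with PicoGreen/EDTA and read as dsDNA fluorescence.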
# HEK293 cAMP ctrl – raises cAMP in parental HEK293 cells, TSHR agonist counter-screen; parental HEK293 CNG cAMP sensor, membrane potential fluorescence; Potency, µM (titrated, usually from 57.1 µM), for inactives: top-dose activation, hits mostly activators; actives 2.5% (n = 73,000); further: potency means the concentration at half of the fitted maximal effect; % of control where 0% means no effect; nearly all actives have a fitted effect of over 55% in size
#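 Parental HEK 293 cells stably expressing a cAMP-gated CNG channel were loaded with membrane potential dye containing 100 uM RO 20-1724 for 60 min. Compound added for 30 min; depolarization read as fluorescence intensity at 590 nm.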
# Tau fil binding – tau filament binding; Potency, µM (doses to about 57.1 µM), without a hit: at the highest dose activity change, negative = inhibition; actives 2% (n = 71,000); recombinant tau filaments, thioflavin S fluorescence, 15 h; filaments grown with octadecylsulfate alongside compound; P10636;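 further: potency means the concentration at half of the fitted maximal effect; on the % scale 0 is the no-effect control and ±100 the full control effect; actives lower thioflavin S fluorescence by blocking filaments or displacing dye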
#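 ThS-based fibril read: tau 1 uM final, inducer ODS 30 uM final, 37 C for 15 h, ex 450/em 510 nm.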
# Hsp90 Hop PPI – changes Hsp90-Hop TPR2A binding signal, up or down; AlphaScreen TPR2A-His6 binding biotin-Hsp90 C-terminal peptide; Potency, µM (titrated, usually from 57 µM), inactives show at the highest dose activity change, negative = inhibition; actives 0.44% (n = 71,000); AID 595; active means well fitted curve in either direction with a large enough effect; inconclusive means small, poorly fitted or top-dose-only effect, or another doubt; further: potency means the concentration at half of the fitted maximal effect; on the % scale 0 is the no-effect control and ±100 the full control effect
# HEK293 cAMP cnt – TSHR-independent cAMP elevation, counter-screen | shares compounds with TSHR agonist | parental HEK293 CNG biosensor, cAMP membrane potential fluorescence | activity change, negative = inhibition, % at 32.9 µM | 150 tested, under 10 active
# Active calls of the source: *; ? = inconclusive; . = no result given; [ ] = another dose, or the depositor's remark. Unless noted, the call rests on the fitted dose curve; in most records, active means well fitted curve in the direction sought with a large enough effect; inconclusive means small, poorly fitted or top-dose-only effect, or another doubt; inactive means no such curve, though single readings can be large; an effect the other way counts as inactive or inconclusive.
SMILES,TSHR agonist,Pol III holo inh,HEK293 cAMP ctrl,Tau fil binding,Hsp90 Hop PPI,HEK293 cAMP cnt
COc1cc(NC(=O)c2cc(-n3cnnc3)ccc2Cl)cc(OC)c1,.,-1%,6%,2%,-4%,-1[25.6 µM]
COC(=O)CNC(=O)C12CC3(C)CC(C)(CC(C)(C3)C1)C2,13µM*,-5%,5%,-5%,-4%,8
CCn1c(=O)c(C(=O)CN2CCCc3ccccc32)c(N)n(Cc2ccccc2)c1=O,-21%,6%,-8%,25µM*,-24%,-17[25.6 µM]
COC(=O)C1=C(C)NC(C)=C(C(=O)OC)C1c1ccc(OC(=O)c2ccco2)cc1,20µM*,1%,9%,3%,1%,-9
O=C1C=CC(=O)C2=C1C1c3ccccc3C2c2ccccc21,-5%,.,-2%,.,.,.
NCCNC[C@H](O)CO,-1%[11.4 µM],-9%[11.4 µM],-3%[11.4 µM],3%[11.4 µM],-2%[11 µM],.
COC(=O)c1cc(NC2c3ccccc3C(=O)N2c2cccnc2)cc(C(=O)OC)c1 (stereo not drawn),16µM*,-5%,15%,6%,-4%[2.3 µM],18
CCCCC(CC)C(=O)Nc1ccccc1C(=O)NC(C)C (stereo not drawn),13%,-1%,6%,-13%,-3%,.
CN1CCN(C(=O)c2nc3ccc(Cl)cc3[nH]2)CC1,5%,.,11%,.,.,.
N#Cc1nc(COc2ccccc2)oc1N1CCC(Cc2ccccc2)CC1,?,-5%,?,21%,?,.
CN(CCO)C(=O)CCC(=O)Nc1ccc(S(N)(=O)=O)cc1,2%[11.4 µM],-11%,-1%,-8%,-2%,.
Oc1ccccc1Cn1c(-c2ccccc2O)nc2ccccc21,10µM*,3%,-13%,40%,-4%,-15
Cc1ccccc1-c1nc(N2CCOCC2)c2ccccc2n1,?,-7%,?,-2%,-3%,.
CN(c1ccccc1)C(c1ccc(F)cc1)c1nnnn1CC1CCCO1 (stereo not drawn),?,12%,?,-10%,2%,.
CCN(CC)S(=O)(=O)c1ccc(Cl)c(C(=O)NC2CCCC2)c1,.,-7%,51%,0%,3%,?
COCCNC(=O)C(c1ccccc1)N(Cc1cccs1)C(=O)Cn1nnc2ccccc21 (stereo not drawn),13µM*,-7%,30%,17%,-4%,7
O=C(c1cc(-c2cccs2)on1)N1CCCc2ccccc21,?,-3%,?,10%,27%,?
Cc1cc2oc(=O)cc(COC(=O)c3cccc(N(C)C)c3)c2cc1C,5%[11.4 µM],-5%,16%,12%,0%,.
